Test results from PubChem BioAssay AID743172 (National Center for Advancing Translational Sciences (NCATS), 2013).
Several values for one entry are separate records, joined by “and”; a condition that tells them apart may be missing. Identical values can stand only once. Records with an inconclusive call do not appear. Activity calls are given as the source filed them. The call rests on the fitted dose curve; in most records, active means well fitted activation curve with a large enough effect; inconclusive means small, poorly fitted or top-dose-only effect; inactive means no such curve, though single readings can be large or run the other way.

Assay: Extended Characterization of HPGD Inhibitors: PGE2 Assay in LNCaP Cells
Conditions: PGE2 HTRF level, 16 h; series mostly up to 100 µM

Row | SMILES | Potency
1 | FC(F)(F)c1ccc(CSc2nc3ncc(Br)cc3[nH]2)cc1 | 44.3 µM (active)
2 | COc1ccc(CSc2nc3ncc(Br)cc3[nH]2)cc1F | 22.2 µM (active)
3 | Brc1cnc2nc(SCc3ccncc3)[nH]c2c1 | 4.43 µM (active)
4 | FC(F)(F)c1ccc(-c2nc(-c3nnc4n3CCCCC4)c(C(F)(F)F)o2)cc1 | inactive
5 | c1ccc(-n2cc(-c3nnc4n3CCCCC4)cn2)cc1 | inactive
6 | Cc1cc(-c2nnc3n2CCCCC3)c(C)n1-c1cccc(Cl)c1 | 0.558 µM (active)
7 | Cc1cc(-c2nnc3n2CCCCC3)c(C)n1-c1ccc([N+](=O)[O-])cc1 | 2.22 µM (active)
8 | N#Cc1ccccc1CNc1nc2ncc(Br)cc2[nH]1 | inactive
9 | N#Cc1cccc(CSc2nc3ncc(Br)cc3[nH]2)c1 | 35.2 µM (active)
10 | Cc1ccc(-n2c(C)cc(-c3nnc4n3CCCCC4)c2C)cc1 | 0.702 µM (active)
11 | Cc1cccc(-n2cnc3cc(C(=O)N4CCCCC4)ccc32)c1 | 702 nM (active) and 884 nM (active)
12 | Clc1ccc(CSc2nc3ncc(Br)cc3[nH]2)cc1Cl | 22.2 µM (active)
13 | CCOC(=O)c1ccc(-n2c(C)cc(-c3nnc4n3CCCCC4)c2C)cc1 | 14 µM (active)
14 | Cc1cc(-c2nnc3n2CCCCC3)c(C)n1-c1cccc2ccccc12 | 884 nM (active) and 1.76 µM (active)
15 | Cc1cccc(-n2cnc3cc(C(=O)N4CCC(Cc5ccccc5)CC4)ccc32)c1 | inactive
16 | COc1cccc(-n2cnc3cc(C(=O)N4CCCCC4)ccc32)c1 | 0.28 µM (active)
